Screens deposited in PubChem by SRMLSC.
A340 absorber: compound absorbs light at 340 nm. fold change at 10 µM. compound absorbance at 340 nm, fold over control. 65,000 tested, under 10 active;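 active = at 10 µM dose, initial 340 nm absorbance at least 2 fold that of control wells; inactive = change under 2 fold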;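 note: initial absorbance extrapolated from kinetic A340 decline of NADH oxidation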
DPM-DC inhibit: blocks S. pneumoniae diphosphomevalonate decarboxylase; purified DPM-DC, PK/LDH coupled NADH fluorescence; calls only at 10 µM; hit rate 0.49% among 65,000; AID 556;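 active = the 320 compounds with the highest percent inhibition in the single-dose primary screen, excluding strongly autofluorescent ones, cut at about 32% in these data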;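 note: kinetic rate of NADH fluorescence loss reporting ADP formed by the decarboxylase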
Spn MK inh: blocks S. pneumoniae mevalonate kinase; purified MK, PK/LDH-coupled NADH absorbance 340 nm; inhibition, % at 10 µM; hit rate 0.48% among 65,000; AID 555;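 active = ranked among the strongest by inhibition in the single 10 µM screen, a fixed top-ranked set picked for dose follow-up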
NADH coupling: blocks coupling enzymes of NAD/NADH assays. coupled PK/LDH NADH assays, four targets. hit rate 0.02% among 65,000. AID 774. IC50, µM (highest dose often 10 µM);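 active = single-dose screening hits from any of four coupled enzyme assays that gave an IC50 when retested across doses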;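 note: the DPM-DC format reads NADH fluorescence rather than 340 nm absorbance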
Fluor 339 460: intrinsic fluorescence of library compounds, ex339/em460 – biochemical, MLSMR library, data from DPM-DC assay, artefact control, profiling panel | compound autofluorescence, ex339/em460 nm, NADH buffer; hits give high values; 1 = no-compound wells, NADH background | fluorescence fold increase at 10 µM | hit rate 5.5% among 65,000 | AID 709;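 active = at 10 µM, mean starting fluorescence two-fold or more over control wells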;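 note: signal is the first read of a kinetic run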
Spn PMK inh: S. pneumoniae PMK inhibition; inhibition, % at 10 µM; purified PMK, PK/LDH-coupled NADH absorbance 340 nm; AID 539; hit rate 0.49% among 65,000;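 active = top-ranked compounds by inhibition in the single 10 µM screen, taking a fixed number of the strongest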
A number is an active result; - = inactive; . = not tested or not shown; + = active, no number. Only some compounds are listed: those with a hit (about 6.5% of all), similar ones and a draw of the others.

SMILES | A340 absorber | DPM-DC inhibit | Spn MK inh | NADH coupling | Fluor 339 460 | Spn PMK inh
CCC1Oc2ccc(C)cc2N(CC(=O)NCCN2CCCCCC2)C1=O (stereo not drawn) | - | - | - | - | - | 25.0
COC(=O)CSc1nc2sc3c(c2c(=O)n1C1CCCCC1)CCN(C)C3 | - | . | - | - | 2.5 | -
CCc1cc(=O)oc2cc(OCC(=O)N3CCc4ccccc43)ccc12 | - | - | - | - | 3.2 | -
COC(=O)c1c(C#N)c(N)nc2c1CCCC2 | - | . | - | - | 3.8 | -
COc1ccc2nc(N3CCC(C)CC3)c(C#N)cc2c1 | - | - | - | - | - | -
CCn1c2ccccc2c2cc(NC(=O)N3CCOCC3)ccc21 | - | - | - | - | 2.1 | -
CN1C(=O)CC(P(=O)(c2ccccc2)c2ccccc2)N(C)C1=O (stereo not drawn) | - | - | - | - | - | -
CC(C)c1cc(N2CCN(C(=O)c3ccco3)CC2)n2c(nc3ccccc32)c1C#N | - | . | - | - | 2.14 | -
N#CCCCCN1c2cccc3cccc(c23)S1(=O)=O | - | . | - | - | 3.7 | -
COc1ccc(-n2c(=O)c3c4c(sc3n(CC(=O)NCc3ccco3)c2=O)CCC4)c(OC)c1 | - | - | 63 | - | - | -
CC(C)NC(=O)Cn1c(SCC(=O)N2c3ccccc3CC2C)nc2ccccc21 (stereo not drawn) | - | - | - | - | - | -
CCOC(=O)CSc1nc(N(C)C)nc(N(C)C#N)n1 | - | - | - | - | - | -
Cc1cccn2c(=O)c3cc(C#N)c(=N)n(Cc4cccnc4)c3nc12 | - | - | - | - | - | -
CCc1nn(C(C)C(=O)NC(C)CCc2ccco2)c(=O)c2cc3occc3n12 (stereo not drawn) | - | - | - | - | - | 27.0
Clc1cc(Cl)c2nc(N3CCCC3)sc2c1 | - | - | - | - | - | -
CCOC(=O)c1ccc(NC(=O)c2nccnc2C(=O)O)cc1 | - | - | - | - | - | -
COc1ccc(-c2cc(C(=O)Nc3ccccc3SC)no2)cc1OC | - | - | - | - | 2.2 | -
CC1CC(C)CN(C(=O)COc2ccc(-c3nnco3)cc2)C1 (stereo not drawn) | - | - | - | - | - | -
Cc1cc(C)n2nc(C(=O)NCc3ccco3)nc2n1 | - | - | - | - | - | -
COc1ccc(-c2csc(Cc3nnc(N4CCOCC4)n3-c3ccccc3)n2)cc1 | - | - | - | - | - | -
N#Cc1nc(Cc2cccc3ccccc23)oc1N1CCCCC1 | - | - | - | - | - | -
CNC(=O)c1cc2c(=O)n3cc(C)ccc3nc2n(Cc2ccco2)c1=N | - | - | - | - | 2 | -
Cc1cc(C)n(-c2nc(NCCCO)c3c4c(sc3n2)CCCC4)n1 | - | - | - | - | 2.62 | -
CC1=C(C#N)C(C)C2=C(CC(C)(C)CC2=O)N1 (stereo not drawn) | - | . | - | - | 2.1 | -
CCOC(=O)C1CCN(S(=O)(=O)c2ccc(C(=O)OC)cc2)CC1 | - | - | - | - | - | -
SMILES | A340 absorber | DPM-DC inhibit | Spn MK inh | NADH coupling | Fluor 339 460 | Spn PMK inh
CCOC(=O)c1cccc(NC(=O)c2cccs2)c1 | - | - | - | - | - | -
Cc1ccc(S(=O)(=O)N2CCCC(C(=O)NCC3COCCO3)C2)cc1 (stereo not drawn) | - | - | - | - | - | -
CCn1c(SCC(=O)NC2CCCCC2)nnc1-c1cccs1 | - | - | - | - | - | -
CNS(=O)(=O)c1cc(OCC(N)=O)c(C)cc1Cl | - | - | - | - | - | -
CC(C)N1CC=C2C(C#N)=C(N)C(C#N)(C#N)C(c3ccccc3)C2C1 (stereo not drawn) | - | - | - | - | - | -
O=C(NCc1cccs1)c1cnc2ccccn2c1=O | - | - | - | - | 2.02 | -
COC(=O)c1cc2c(C)nn(-c3ccccc3)c2s1 | - | - | - | - | - | -
Cc1cc(=O)n2nc(N3CCCC(C(=O)NCc4ccco4)C3)sc2n1 (stereo not drawn) | - | - | - | - | - | -
CCCCCn1c(Br)nc2c1c(=O)n(CC(N)=O)c(=O)n2C | - | - | - | - | - | -
Oc1ccc(-c2n[nH]c(=S)n2Cc2ccccc2)cc1 | - | - | + | - | - | -
Cc1ccc2cc3cc(C(=O)NCCC(C)C)oc3nc2c1 | - | . | - | - | 5.1 | -
